This is a sample that favours compounds with a hit; in the whole collection about 4.8% have one here.
Calb FLC = C. albicans growth modulation with fluconazole | C. albicans CaCi-2 (fluconazole-resistant clinical isolate) + fluconazole, Alamar Blue growth, 48 h | growth inhibition, % (no concentration beside the values) | actives 0.57% (n = 300,000) | AID 1979;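 active = growth inhibition above about 58% in most replicates, limit read from the data, passing the limit was not always enough; inconclusive = exactly half the replicates above a set limit; inactive = most replicates below a set limit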;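 also: all wells also contain fluconazole at 8 µg/ml as a sub-toxic cotreatment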
Mdm2 MdmX PPI = inhibitors of human Mdm2/MdmX interaction; O15151+Q00987; SaOS-2 split-luciferase Mdm2/MdmX complementation, luminescence; inhibition, % at 8 µM; actives 3% (n = 330,000); AID 485346;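 active = inhibition of at least 50% at 8 µM in the primary screen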
Target sequence (O15151 whole entry, looked up): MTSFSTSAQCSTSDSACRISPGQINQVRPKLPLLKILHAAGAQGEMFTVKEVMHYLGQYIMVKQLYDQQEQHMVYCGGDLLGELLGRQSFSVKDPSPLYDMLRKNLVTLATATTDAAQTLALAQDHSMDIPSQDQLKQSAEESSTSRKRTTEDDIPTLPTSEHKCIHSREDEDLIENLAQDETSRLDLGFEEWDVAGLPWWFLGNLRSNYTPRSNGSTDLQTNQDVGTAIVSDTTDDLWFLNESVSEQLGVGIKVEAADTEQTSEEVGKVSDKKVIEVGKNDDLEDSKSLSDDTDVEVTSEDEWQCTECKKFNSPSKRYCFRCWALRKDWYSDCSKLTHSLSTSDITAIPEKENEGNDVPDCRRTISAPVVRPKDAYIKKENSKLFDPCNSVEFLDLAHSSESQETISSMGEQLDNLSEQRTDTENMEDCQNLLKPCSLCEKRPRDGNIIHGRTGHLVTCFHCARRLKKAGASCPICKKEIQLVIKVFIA
Target sequence (Q00987 whole entry, looked up): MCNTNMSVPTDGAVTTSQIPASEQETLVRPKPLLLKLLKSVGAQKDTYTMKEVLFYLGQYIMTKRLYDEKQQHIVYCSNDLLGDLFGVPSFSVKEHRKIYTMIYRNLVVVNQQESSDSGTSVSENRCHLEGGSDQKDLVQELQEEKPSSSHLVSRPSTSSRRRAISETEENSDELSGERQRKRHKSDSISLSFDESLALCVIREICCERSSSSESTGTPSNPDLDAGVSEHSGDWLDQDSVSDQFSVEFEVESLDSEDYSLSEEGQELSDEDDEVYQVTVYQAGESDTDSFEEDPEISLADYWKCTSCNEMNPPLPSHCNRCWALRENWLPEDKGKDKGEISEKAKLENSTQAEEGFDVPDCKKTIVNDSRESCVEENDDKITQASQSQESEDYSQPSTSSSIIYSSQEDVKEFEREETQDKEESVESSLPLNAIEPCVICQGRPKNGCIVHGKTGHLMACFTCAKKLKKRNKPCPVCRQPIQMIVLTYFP
MPTP block = permeability transition pore inhibition; isolated mouse mitochondria, Ca2+ swelling absorbance, 30 min; inhibition, % at 10 µM; actives 1.4% (n = 360,000);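 active = inhibition of 50% or more, scaled per plate between neutral and stimulator controls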
Beta cell apopt = beta cell apoptosis inhibition. protection from apoptosis, % (no concentration beside the values). actives 0.8% (n = 300,000). INS-1E cytokine-induced death, ATP luminescence, 48 h; percent of positive-control rescue, neutral wells zero;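 active = Every replicate reaches about 75%, or at least half do and their mean reaches it too, limit read from the data; inconclusive = At least half of replicates reach the limit but their mean does not; inactive = Under half of replicates reach the limit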;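 also: higher means more ATP so stronger rescue from cytokine killing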
CSC inhib = cancer stem cell inhibition; cancer stem cell-like cells viability, luminescence; inhibition, % at 7.5 µM; actives 1.1% (n = 300,000); AID 2717; in the data active = inhibition above about 75%; inconclusive = no clear call, values can overlap the other calls; tested in HMLE shEcad cells
Large screens that a line does not name were inactive.

Cc1c(CCOC(=O)CC23CC4CC(CC(C4)C2)C3)sc[n+]1Cc1ccccc1	Calb FLC 100
CCCc1nc2sc3ccccc3c(=O)c2c(=O)n1Cc1ccc(OC)cc1	Beta cell apopt 100
Cc1ccc2nc(-c3ccc(NC(=O)c4ccco4)cc3)[nH]c2c1	none (no result: CSC inhib)
COc1ccc(-n2ncc3c2CC(C)(C)CC3NC(=O)CCn2cncn2)cc1 (stereo unspecified)	none
Cc1ccc(S(=O)(=O)Nc2ccccc2CNc2ccccn2)cc1	none
CCc1nc(N)c(C#N)c(-c2cccnc2)c1C	none
CCc1nc2c(OCCOc3ccc(F)cc3)cccn2c1N(C)C(=O)c1ccco1	none (no result: Calb FLC, Mdm2 MdmX PPI, Beta cell apopt, CSC inhib)
C/C(=N\Nc1cc(N2CCCCC2)nc(C)n1)c1ccc(Br)cc1	CSC inhib 105.0
CCC/C=C(\CCC)C(NS(=O)(=O)c1ccc(C(F)(F)F)cc1)c1ccccc1 (stereo unspecified)	CSC inhib 102 (no result: Mdm2 MdmX PPI, MPTP block)
CC(Cc1cccs1)NC(=O)Nc1ccc(F)cc1 (stereo unspecified)	none
CC(=O)NC/C(C)=N\Nc1ccc([N+](=O)[O-])cc1	Calb FLC 113
O=C(N/N=C(\c1ccccc1)c1cccnc1)c1ccc(O)cc1	none
CCOc1cc(/C=C2\CCn3c2nc2cc(Cl)ccc2c3=O)ccc1O	none
COc1cc(OC)cc(-c2sc3ccc(OC)cc3c2-c2ccc(O)cc2)c1	CSC inhib 136.1 (no result: Calb FLC)
CS(=O)(=O)NN1C(=O)c2ccccc2NC1c1cccc2cccnc12 (stereo unspecified)	Calb FLC 80
CCOC(=O)C1=C(COC(=O)/C=C/c2ccco2)NC(=O)NC1C (stereo unspecified)	none
CC(=O)Nc1ccc(Nc2nnc(-c3ccc(C)c(S(=O)(=O)NCC4CCCO4)c3)c3ccccc23)cc1 (stereo unspecified)	none
Cc1ccc2c(c1)S(=O)(=O)c1ccc3ccccc3c1N2	none (no result: Calb FLC, Mdm2 MdmX PPI, Beta cell apopt, CSC inhib)
CCOc1ccccc1NC(=O)Nc1ccccn1	none
CCOc1cccc(-c2cc(-c3n[nH]c(=S)n3CC)c3ccccc3n2)c1	Calb FLC 69
COc1ccc(NC(=O)N[C@H]2CC[C@@H](CC(=O)NC3CCC3)O[C@@H]2CO)cc1	none (no result: Calb FLC, Mdm2 MdmX PPI, Beta cell apopt, CSC inhib)
CC1(C(=O)NCc2ccccc2)CSCC(=O)N1Cc1ccco1 (stereo unspecified)	none (no result: Calb FLC, Mdm2 MdmX PPI, Beta cell apopt, CSC inhib)
Cc1cc(OCC(=O)Nc2ccccn2)c2c(C)cc(=O)oc2c1	none (no result: Beta cell apopt)
CCc1nc2c(OCc3ccc(F)c(F)c3)cccn2c1N(C)C(=O)C1CC1	none (no result: Calb FLC, Mdm2 MdmX PPI, Beta cell apopt, CSC inhib)
CCCCC(=O)NC(c1cccc([N+](=O)[O-])c1)c1ccc2cccnc2c1O (stereo unspecified)	none (no result: Calb FLC, Mdm2 MdmX PPI, Beta cell apopt, CSC inhib)
N#C/C(=C/c1ccc(N2CCCCCC2)o1)c1ccc(Cl)cc1	Beta cell apopt 81.0
Cc1ccc(CN2C(=O)c3ccccc3NC2c2cc(Br)ccc2O)cc1 (stereo unspecified)	CSC inhib 110.0
O=C(NC1=C(Nc2ccc(Cl)cc2)C(=O)c2ccccc2C1=O)c1ccccc1	Beta cell apopt 117
COc1ccc(NS(=O)(=O)c2cccc(NC(=O)CCC(=O)c3cccs3)c2)cc1	none (no result: Beta cell apopt, CSC inhib)
O=C1C=C(c2ccc(F)cc2OCc2ccccc2)C[C@@H](c2ccc(F)cc2)C1	CSC inhib 92.9 (no result: Calb FLC)
OCC(CBr)(CBr)CBr	none (no result: Calb FLC)
O=C(COc1ccccc1Cl)Nc1cc(Cl)ccc1Oc1ccccc1	CSC inhib 89
COc1ccc2nc(/C(C#N)=C\c3ccc(Oc4ccc([N+](=O)[O-])cn4)cc3)[nH]c2c1	Beta cell apopt inconclusive
Cc1cc(C(=O)NNc2ccc(Cl)cc2)no1	Calb FLC 103, CSC inhib 117
COc1cccc(C(=O)NCC[N+](C)(C)C)c1	none (no result: Calb FLC, Mdm2 MdmX PPI, Beta cell apopt, CSC inhib)
Cc1cn(CC(=O)NCCc2ccccn2)c(=O)[nH]c1=O	none (no result: Calb FLC, Mdm2 MdmX PPI, Beta cell apopt, CSC inhib)
NC(=O)COC(=O)c1cccc(NS(=O)(=O)/C=C/c2ccccc2)c1	none (no result: CSC inhib)
CN(C)S(=O)(=O)c1ccc(NC(=S)NC(=O)C2CCC2)cc1	none
CC(Sc1ccccc1)C(=O)NCC1COc2ccccc2O1 (stereo unspecified)	none
COC1=CC(=O)OC(c2cccc([N+](=O)[O-])c2)C1 (stereo unspecified)	none (no result: Calb FLC, Mdm2 MdmX PPI, Beta cell apopt, CSC inhib)
CCOC(=O)c1c(CSc2ccccc2)n(C)c2cc(Br)c(OCC(O)CNC(CO)(CO)CO)cc12 (stereo unspecified)	CSC inhib 100.4 (no result: Mdm2 MdmX PPI)
C/C(=N\Nc1ccc([N+](=O)[O-])cc1)c1ccc(O)cc1	Calb FLC 113
CCOC(=O)c1c(NC(=S)NC)sc2c1CC(C)(C)SC2	Calb FLC 91.3
CN(C)c1ccc(C=c2c3ccccc3n3c2cc(-c2ccc(Cl)cc2)[n+]3C)cc1	none (no result: Calb FLC, Mdm2 MdmX PPI, Beta cell apopt, CSC inhib)
Cc1ccc(-n2nnnc2C(Cl)(Cl)c2nnnn2-c2ccc(C)cc2)cc1	Calb FLC 103
O=C(N/N=C/c1ccc(OC2CSC2)cc1)c1ccccc1	CSC inhib 89
COc1ccc(OC)c(/C=C2\SC(=S)N(NS(=O)(=O)c3ccc(C)cc3)C2=O)c1	Calb FLC 89
COc1ccc(NC(=O)c2cc3ccccc3oc2=O)c(OC)c1	none
CN(Cc1cccc(Cl)c1Cl)C(=O)c1ccccc1SCC(=O)N1CCCC1	none (no result: Calb FLC, Mdm2 MdmX PPI, Beta cell apopt, CSC inhib)
Cc1cc(C)c(C)c(S(=O)(=O)ON2C(=O)c3ccccc3C2=O)c1C	Calb FLC 101 (no result: Beta cell apopt, CSC inhib)
NC(=O)c1ccc(S(=O)(=O)N2CCSCC2)cc1	none
CC/C(=N/NC(=O)c1ccccc1O)c1c(C)[nH]n(-c2ccccc2)c1=O	Calb FLC 101, CSC inhib 81
COCCN1C(=O)C(O)=C(C(=O)c2ccco2)C1c1cccc(Oc2ccccc2)c1 (stereo unspecified)	Calb FLC 99.5
Cc1cc(C(=O)C(C)OC(=O)c2ccc(NC(=O)CC#N)cc2)c(C)n1-c1ccc(OC(F)F)cc1 (stereo unspecified)	Beta cell apopt 87.5 (no result: Calb FLC)
CC1CCc2sc(C(=O)NC3CCN(Cc4ccccc4)CC3)cc2C1 (stereo unspecified)	none (no result: Calb FLC)
Cc1ccc(S(=O)(=O)Nc2nc(-c3ccccc3)cs2)cc1	none
Oc1ccc(/C=C/c2ccc3cccc(O)c3n2)cc1Br	CSC inhib 92.7
CCCCS(=O)(=O)/C=C\C1C2C=CC(C2)C1S(=O)(=O)CCCC (stereo unspecified)	none
COc1ccccc1-c1oc2ccccc2c1C#CCCO	none (no result: Calb FLC)
O=c1c2cn[nH]c2nc(SCc2ccccc2F)n1-c1ccc(Br)cc1	CSC inhib 105
Nc1nc(-c2ccccc2)c(N=Nc2ccccc2Cl)s1	Calb FLC 101
COc1cc2nc(SCc3ccc(Cl)cc3Cl)n(Cc3cccs3)c(=N)c2cc1OC	Calb FLC 80.8
Nc1nc2ccccc2n1Cc1ccc(Cl)c(Cl)c1	none

Bioassay records: PubChem, several laboratories
